A selection: hits, their analogues and other compounds. The true share with any hit is near 0.52%.
Sa growth 42C: S. aureus growth inhibition at 42 and 30 °C, primary screen, LtaS inhibitor project, RN4220, two temperatures | OD600, 20 h, 42 °C; active compounds read low | relative growth, % (test concentration not listed) | 170,000 compounds, 0.53% hits | AID 720641, 2013;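 active means relative growth at most 50% at the other temperature and 20+ points below 30 °C, or under 10% at both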
S aureus helic: inhibitors of S. aureus replicative helicase, primary screen, biochemical, fluorescence unwinding readout | replicative DNA helicase (DnaC/DnaB), Staphylococcus aureus | purified S. aureus helicase, fluorescence unwinding assay | inhibition, % (concentration not given with the values) | 120,000 compounds, 0.05% hits | AID 485395, 2010; in the data active means inhibition above about 25%, passing the limit was not always enough;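 further: 0% = mean of negative control wells and 100% = mean of positive control wells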
Active calls of the source: *.

What do the screens show for `Cc1c(C)[n+]([O-])c2ccc3c(non3O)c12`?
Sa growth 42C: 1.9*; S aureus helic: 9

What do the screens show for `CCN1C(=O)c2ccccc2Sc2ccc(NC(=O)Nc3ccccc3OC)cc21`?
Sa growth 42C: 111

How did C=CCc1c(CCC)nc(-c2ccccn2)[nH]c1=O do in these assays?
Sa growth 42C: -0.3*

Results for S=c1nc2ccccc2c2nc(COc3ccccc3Br)[nH]n12 ?
Sa growth 42C: 0.6*; S aureus helic: -13

What do the screens show for `COc1ccc(C(=O)OCc2ccccc2C(F)(F)F)c(O)c1`?
Sa growth 42C: 84; S aureus helic: -6

Results for Cc1c(CC#N)ccc2ccccc12 ?
Sa growth 42C: 99

Results for CCC(C)N1C(=O)S/C(=C/c2ccc(O)c(Cl)c2)C1=O (centres undefined) ?
Sa growth 42C: -0.6*; S aureus helic: -8

How did CCc1nnc(NC(=O)c2ccc(S(=O)(=O)N(C)c3ccccc3)cc2)o1 do in these assays?
Sa growth 42C: 15; S aureus helic: 10

How did COC(=O)C(N)Cc1c[nH]c2ccccc12 (centres undefined) do in these assays?
Sa growth 42C: 94; S aureus helic: -18

Results for CC1CN(Cc2cc(Cl)c3cccnc3c2O)CC(C)O1 (centres undefined) ?
Sa growth 42C: 0.6*; S aureus helic: 1

How did CC(C=C1C(=O)NC(=O)NC1=O)c1ccccc1 (centres undefined) do in these assays?
Sa growth 42C: 80

How did CCCCn1c(N)c(S(=O)(=O)c2ccccc2)c2nc3ccccc3nc21 do in these assays?
Sa growth 42C: 90; S aureus helic: 2

What do the screens show for `COc1ccc(OCC(O)Cn2c(=N)n(CCN3CCCCC3)c3ccccc32)cc1` (centres undefined)?
Sa growth 42C: 118

Results for CCOC(=O)c1oc2ccccc2c1CO ?
Sa growth 42C: -0.7*; S aureus helic: 10

How did COc1ccc2c(ccc(/C=C3\Sc4ccccc4N3C)[n+]2C)c1 do in these assays?
Sa growth 42C: 4.7*; S aureus helic: -222

What do the screens show for `CC1C/C(=N/Nc2nc3ccccc3[nH]2)CC(C)(C)C1` (centres undefined)?
Sa growth 42C: 83; S aureus helic: 11

Results for COc1ccc(CC(C(=O)O)N2C(=O)c3ccccc3C2=O)cc1 (centres undefined) ?
Sa growth 42C: 98; S aureus helic: 1

Results for Cc1ccc(-n2c(C)c(Br)c3c2CCCC3=O)cc1 ?
Sa growth 42C: 96; S aureus helic: 2

What do the screens show for `CC[C@H]1OC(=O)[C@H](C)[C@@H](O[C@H]2C[C@@](C)(OC)[C@@H](O)[C@H](C)O2)[C@H](C)[C@@H](O[C@@H]2O[C@H](C)C[C@H](N(C)C)[C@H]2O)[C@](C)(O)C[C@@H](C)C(=O)[C@H](C)[C@@H](O)[C@]1(C)O`?
Sa growth 42C: -0.9*

Results for CCOC(=O)CCC(=O)O[C@H]1[C@H](O[C@@H]2[C@@H](C)[C@H](O[C@H]3C[C@@](C)(OC)[C@@H](O)[C@H](C)O3)[C@@H](C)C(=O)O[C@H](CC)[C@@](C)(O)[C@H](O)[C@@H](C)C(=O)[C@H](C)C[C@@]2(C)O)O[C@H](C)C[C@@H]1N(C)C ?
Sa growth 42C: -0.8*

How did Cc1nc2ccc(S(=O)(=O)NCC(=O)NC3CCCCCC3)cc2s1 do in these assays?
Sa growth 42C: 91

Results for CC(C)(C)c1ccc(Cn2c(N)nc3ccccc32)cc1 ?
Sa growth 42C: 6.3*; S aureus helic: 10

Results for CN1/C(=C/c2cccc[n+]2C)C=Cc2ccccc21 ?
Sa growth 42C: 69; S aureus helic: 54*

Results for Cc1cc(=O)oc2cc(NC(=O)CC(CC(=O)O)c3ccccc3)ccc12 (centres undefined) ?
Sa growth 42C: 93

What do the screens show for `Cn1c(SCc2cc(=O)oc3cc(O)c(O)cc23)nc2ccccc21`?
Sa growth 42C: 71; S aureus helic: 67*

How did COc1ccc(SCC(=O)O)cc1 do in these assays?
Sa growth 42C: 118; S aureus helic: -1

How did CC[N+](C)(CC)Cc1ccccc1 do in these assays?
Sa growth 42C: 70; S aureus helic: 0

Results for O=P(O)(c1ccccc1)c1ccccc1 ?
Sa growth 42C: 105; S aureus helic: 5

Results for O=C(Cc1coc2ccc3ccccc3c12)Oc1ccc(-c2nnco2)cc1 ?
Sa growth 42C: 96; S aureus helic: 15

Results for COCc1cc(C)nc(OCC(=O)O)c1C#N ?
Sa growth 42C: 104; S aureus helic: 4

How did NC(=O)/C(=N/O)C1=NC2(CCCCC2)Cc2ccccc21 do in these assays?
Sa growth 42C: 94; S aureus helic: 17

How did COc1ccc(CCN2COc3c(cc(Cl)c4cccnc34)C2)cc1OC do in these assays?
S aureus helic: 14

Results for Cc1nc2c(C(=O)NCCc3ccccc3)c[nH]n2c(=O)c1Cl ?
Sa growth 42C: 88; S aureus helic: 6

How did Cc1cc(NC(=O)c2ccc(N3C(=O)CCC3=O)cc2)nc2c1c(=O)oc1ccccc12 do in these assays?
Sa growth 42C: 0.1*; S aureus helic: -11

How did CC(C)N(C(=O)Cn1c(-c2ccco2)nc2ccccc21)c1ccccc1 do in these assays?
Sa growth 42C: 91; S aureus helic: -17

What do the screens show for `O=C(c1ccc(F)cc1)C1CCN(Cc2cnc(-c3ccccc3)[nH]2)CC1`?
Sa growth 42C: 114

What do the screens show for `Cc1ccc(Nc2cc(C)nc(-n3nc(C)cc3C)n2)cc1`?
Sa growth 42C: 0.2*

How did CCCc1nc(-c2ccccn2)[nH]c(=O)c1Cc1c(F)cccc1Cl do in these assays?
Sa growth 42C: 58; S aureus helic: 35

How did OC(CNCc1ccccc1)Cn1c2ccc(Cl)cc2c2cc(Cl)ccc21 (centres undefined) do in these assays?
Sa growth 42C: -0.9*; S aureus helic: -2

What do the screens show for `C/C(=N\NC(=O)c1cc(Br)ccc1O)c1ccccn1`?
Sa growth 42C: 3.1*; S aureus helic: 4

Results for CCOC(=O)c1cn(CC)c2cc(N3CCCC3)c(F)cc2c1=O ?
Sa growth 42C: 89; S aureus helic: 13

How did O=C(Nc1ccc2ccccc2c1)c1ccco1 do in these assays?
Sa growth 42C: 98

How did O=C(Nc1cccnc1)c1ccc(Oc2cc(Cl)cc(Cl)c2)o1 do in these assays?
Sa growth 42C: 106

How did C=CCN(CC=C)S(=O)(=O)c1ccc(C(=O)Nc2nnc(-c3ccc(OC)cc3OC)o2)cc1 do in these assays?
Sa growth 42C: 94; S aureus helic: 8

How did CCCCC(=O)NC(c1ccco1)c1cc(Cl)c2cccnc2c1O (centres undefined) do in these assays?
Sa growth 42C: 20*; S aureus helic: -25

What do the screens show for `Cc1cccc(NC(=S)NC2CCCC2)c1`?
Sa growth 42C: 121; S aureus helic: -6

Results for CCN(CC)S(=O)(=O)c1ccc(Cl)c(C(=O)Oc2ccc(C)cc2-n2nc3ccccc3n2)c1 ?
Sa growth 42C: 92; S aureus helic: 7

What do the screens show for `COc1ccc2c(c1)CCc1c(C(=O)Nc3cccnc3)noc1-2`?
Sa growth 42C: 100; S aureus helic: 6

How did NC(=O)c1ccccc1NC(=O)Nc1ccccc1 do in these assays?
Sa growth 42C: 104; S aureus helic: 3

What do the screens show for `O=C(/C=C/c1cnc2ccccc2n1)OCC(=O)N1CCCCCC1`?
Sa growth 42C: 99; S aureus helic: -7

How did N[C@@H](C(=O)N[C@@H]1C(=O)N2C(C(=O)O)=C(CSc3cn[nH]n3)CS[C@H]12)c1ccc(O)cc1 (tested in a mixture with another compound) do in these assays?
Sa growth 42C: 27*

How did CC(C)(C)SC(=O)c1cccnc1SCCS(=O)(=O)c1ccccc1 do in these assays?
Sa growth 42C: 102
